The results in this text go back to PubChem BioAssay AID590 (National Center for Advancing Translational Sciences (NCATS), 2007).

Screen size: about 59,000 compounds; about 6,500 (11%) were called active. Roughly 15% stayed inconclusive and do not appear here. No stated cut-off is given here; in the data, active means max dye-equivalent concentration above about 10 nM; inconclusive means mostly about 1.1 nM to 9.6 nM; inactive means weaker than that. The sample as a whole holds a higher share of actives than the screen did.

This assay in a line: qHTS Assay for Spectroscopic Profiling in A350 Spectral Region. The settings on record: Compound autofluorescence, 340/450 nm, Alexa 350 dye-equivalents; active compounds read high. The source says:
NIH Molecular Libraries Screening Centers Network [MLSCN]
NIH Chemical Genomics Center [NCGC]
Occasionally, the artifactual effect may originate from the compounds own spectral or other biophysical properties which generally tend to track its assay concentration. Pre-screening/profiling the library with respect to the compounds spectral properties should help one exclude false positives early on. While the most informative fluorescent profiling data set is obtained by performing a full excitation and emission scan of each well by using a monochromator-based plate reader, such an approach is practical only on a very limited scale as scanning each well requires long time. An alternative approach, applied here, is to perform plate reader scans using selected excitation and emission wavelength pairs to generate a multidimensional relational database that correlates compound concentration and the respective relative fluorescence intensity at a given wavelength set. A standard curve of Alexa 350 (A 350) present on each plate as six-point concentration series, was used to compute a normalized fluorescence response, termed dye-equivalent concentration, for each compound at each concentration.
NCGC Assay Protocol Summary:
100 mM Tris buffer, pH 8.0
The wells in columns 1 through 4 of a Kalypsys polypropylene 1536-well compound plate were filled with standard solutions of fluorophore corresponding to the spectral region of interest. Solutions of A 350 were placed in the following wells: I1, J1: 3 mM, I2, J2: 300 uM, I3, J3: 30 uM, I4, J4: zero (DMSO), K1, L1: 3 uM, K2, L2: […], K3, L3: 300 nM, K4, L4: zero (DMSO).
Six uL of buffer were dispensed to 1536-well Greiner black plates. Compounds and dye standards (23 nL) were transferred via Kalypsys PinTool. The plates were incubated for 15 min at room temperature, and then read on ViewLux (Perkin-Elmer) High-throughput CCD imager using 340 nm and 450 nm excitation and emission filter set.
Keywords: NIH Roadmap, MLSCN, MLI, MLSMR, qHTS, NCGC, A350, A-350, Fluorescent Profiling.
`COc1ccccc1NC(=O)CSc1nnc(Cn2nnc(-c3ccccc3)n2)n1-c1ccccc1`: the max dye-equivalent concentration entry was “inactive”. The figure for `COCCNC(=O)C(c1ccc(C)o1)N(Cc1cccs1)C(=O)c1snc(C(N)=O)c1N` (stereo not drawn) is 88 nM (active). In the case of `COc1ccc(OC)c(-n2cc3c(=O)n(C)c(=O)n(C)c3c2)c1`, the max dye-equivalent concentration result was “inactive”.

As for `O=c1c(-c2cc(F)cc(F)c2)nc2cnc(Oc3ccccc3)nc2n1C[C@H]1CCCO1`, the max dye-equivalent concentration was 15 nM (active).

Consider `COc1cccc(-c2cc3nc4c(c(N5CCC6(CC5)OCCO6)n3n2)CCCC4)c1`, for which the max dye-equivalent concentration was 130 nM (active). For `Cc1ccnc(SCCn2c(Br)nc3c2c(=O)[nH]c(=O)n3C)n1` the value was “inactive”; for `O=C(N1CCOCC1)N1CCOCC1`, “inactive”. Regarding `CC1(c2ccccc2Cl)NC(=O)N(CC(=O)NC(=O)NCc2ccco2)C1=O` (stereo not drawn), the max dye-equivalent concentration result is “inactive”. On to `O/N=C(\c1ccc2c(c1)OCCO2)C1CCCCC1`, for which the max dye-equivalent concentration entry is “inactive”. For the compound `CC(=O)Nc1ccc(-c2nn3c(C)nnc3s2)cc1C`, the max dye-equivalent concentration entry is “inactive”. Turning to `CCc1nc(Nc2ccc3nccnc3c2)c2oc3ccccc3c2n1`, the max dye-equivalent concentration is 82 nM (active). As for `Cc1ccc(S(=O)(=O)N2CCN(Cc3cccc(C)c3O)CC2)cc1`, the max dye-equivalent concentration entry is “inactive”. The figure for `COCCCNC(=O)CSc1nc2ccc(N3CCOCC3)cc2c(=O)n1CCc1ccccc1` is 69 nM (active); for `O=C(CCCn1c(=O)oc2ccccc21)Nc1cccnc1` it is “inactive”. For `COc1ccccc1CNc1cc(-c2ccccc2CN(C)C)ncn1` the value was “inactive”; for `O=C(O)[C@@H]1[C@@H](C(=O)O)[C@]23C[C@@]2(C(=O)O)[C@]2(C(=O)O)CCC3=C3CCCC312`, “inactive”; for `CC(=O)N1CCC2(CC1)CCN(c1ccncc1)CC2`, “inactive”. On to `OCCN1CCN(CC/C=C2\c3ccccc3Sc3ccc(C(F)(F)F)cc32)CC1`, for which the max dye-equivalent concentration result was “inactive”. Consider `COc1ccc(S(=O)(=O)N2CCOCC2)cc1C(=O)Nc1nc2ccccc2s1`, for which the max dye-equivalent concentration is 26 nM (active). As to `O=C(CCN1C(=O)c2ccncc2C1=O)Nc1ccc2c(c1)OCCO2`, the max dye-equivalent concentration entry was “inactive”.

Turning to `Cc1cc(NC(=O)COn2nnc3ccccc32)no1`, the max dye-equivalent concentration result was “inactive”. For `Cc1ccccc1NC(=O)CNc1ccccc1N1CCCCC1` the value was “inactive”; for `CC1(C)CC(=O)C(C2=NC(C)(C)Cc3ccccc32)=C(O)C1`, “inactive”. The entry for `COCCCNC(=O)Cn1cc(C(=O)C2CC2)c2ccccc21` is “inactive”.

As to `O=C(CCCN1C(=O)CCC1=O)Nc1ccc(Cl)c(C(F)(F)F)c1`, the max dye-equivalent concentration result was “inactive”. On to `CCN(CC)c1ccc(C(=O)OCC(=O)c2ccco2)cc1`, for which the max dye-equivalent concentration result is “inactive”.

Consider `CCCOC(=O)C1=C(C)NC2=C(C(=O)C(C(=O)OC)C(C)C2)C1c1ccc(N(C)C)cc1` (stereo not drawn), for which the max dye-equivalent concentration is 22 nM (active).

As for `NC(=NC(=O)c1ccccc1)C1=C(O)CCC1=O`, the max dye-equivalent concentration entry was “inactive”. Consider `Cc1c(C)c2c(c(C)c1O)CC[C@@](C)(CN1CCN(c3cc(N4CCCC4)nc(N4CCCC4)n3)CC1)O2`, for which the max dye-equivalent concentration was 11 nM (active). For `CC(C)OCCCNC(=O)CNC(=O)c1cccs1` the value was “inactive”; for `O=C(c1cc(C(F)(F)F)cc(C(F)(F)F)c1)N1CCC2(CCCN(c3ccccn3)C2)CC1`, “inactive”. As for `O=C(CSc1nc2ccccc2[nH]1)c1cccs1`, the max dye-equivalent concentration result was “inactive”. As for `Cc1ccc(Oc2nc3ccccc3n3c(C)nnc23)cc1`, the max dye-equivalent concentration result is “inactive”. `Fc1ccccc1OCCCCn1cncn1`: the max dye-equivalent concentration result is “inactive”. `CCOC(=O)C1=C(C)NC(C)=C(C(=O)OCC)C1c1ccccn1`: the max dye-equivalent concentration was 330 nM (active). Take `Fc1ccccc1OCCSc1nc2ccccc2o1`: the max dye-equivalent concentration entry is “inactive”. Turning to `Cc1cc(C(=O)Nc2c(C)n(C)n(-c3ccccc3)c2=O)cs1`, the max dye-equivalent concentration entry was “inactive”. For `CCCC(CCC(=O)OC)(C(=O)OCC)c1csc(N)n1` (stereo not drawn) the value was “inactive”; for `CCCn1c(O)c(CN2CCCC(C)C2)c(C)c(C#N)c1=O` (stereo not drawn), 19 nM (active). For `COc1ccccc1N=C1SC(C)CN1C(=O)C1CCC1` (stereo not drawn) the value was “inactive”; for `CCOC(=O)N1CCN(C(=O)c2cc3c(ccc4ccccc43)oc2=O)CC1`, 1700 nM (active); for `CCOC(=O)C1CCN(C(=O)CSc2cc(=O)n(C)c3ccccc23)CC1`, “inactive”.

Consider `O=C(CN1C(=O)CCC1=O)Nc1ccc(S(=O)(=O)N2CCOCC2)cc1`, for which the max dye-equivalent concentration entry is “inactive”.

Turning to `CCOC(=O)N1CCN(C(=O)c2cn(C)c3ccc(S(=O)(=O)N4CCCC4)cc3c2=O)CC1`, the max dye-equivalent concentration entry was “inactive”. For `COc1ccc(OCCCON2C(=O)c3ccccc3C2=O)cc1` the value was “inactive”. For `Cc1ccc(C(=O)Nc2ccccc2C(=O)NC2CCCCC2)cc1S(=O)(=O)N1CCOCC1` the value was “inactive”; for `COc1ccc(CCNC(=O)CSc2nc(C)nc3c2oc2ccccc23)cc1OC`, “inactive”; for `C(=C\c1ccccc1)/CSc1nnc(-c2cccnc2)n1Cc1ccco1`, “inactive”. Take `COc1c(O)cccc1-c1nnn(CCC(=O)OCC(=O)c2ccccc2)n1`: the max dye-equivalent concentration result was “inactive”. As to `CN1CCN(c2ncncc2-c2ccc(C(=O)N(C)C)cc2)CC1`, the max dye-equivalent concentration entry is “inactive”. The entry for `COc1ccc(CCNS(=O)(=O)c2ccc(F)cc2)cc1OC` is “inactive”; for `CN(C(=O)COc1nnc(-c2cccs2)c(-c2cccs2)n1)c1ccccc1` it is “inactive”.

Regarding `CCOC(=O)N1CCN(CC(=O)c2ccc3c(c2)CCN3)CC1`, the max dye-equivalent concentration is 17 nM (active). As to `CC(C)(C)n1nnc(CCc2nnn(C(C)(C)C)n2)n1`, the max dye-equivalent concentration result was “inactive”. As for `Cn1c(=O)c2c(nc(SCC(=O)Nc3ccccc3N3CCCCC3)n2C)n(C)c1=O`, the max dye-equivalent concentration entry is “inactive”.

As to `COC(=O)c1ccccc1NC(=O)c1cncc(Br)c1`, the max dye-equivalent concentration result is “inactive”. For `O=C(c1ccncc1)N1CCC2(CCCN(C(c3ccccc3)c3ccccc3)C2)CC1` the value was “inactive”.

For the compound `COc1ccc(-c2noc(CN(C)S(=O)(=O)c3ccc(C)cc3)n2)cc1`, the max dye-equivalent concentration entry was “inactive”. The figure for `Cn1c2ccccc2c2c(C(=O)N3CCN(c4ccc(F)cc4)CC3)cn(C3CCCC3)c(=O)c21` is 13 nM (active); for `COc1ccccc1N1CCN(C(=O)CSc2nnc(-c3ccoc3C)o2)CC1` it is “inactive”; for `N#C/C(=C\c1ccc(O)c(O)c1)C(=O)NCc1ccccc1` it is “inactive”. `O=C(CSc1nnc2scc(-c3ccc(F)cc3)n12)NCc1ccco1`: the max dye-equivalent concentration entry is “inactive”. The entry for `O=C(O)[C@H](CCc1ccccn1)c1ccccc1` is “inactive”; for `CC(Cc1cccs1)NC(=O)NC1CCCCC1` (stereo not drawn) it is “inactive”; for `CCn1cc(C(=O)NCc2ccc(OC)cc2OC)c(=O)c2ccc(C)nc21` it is “inactive”. With `O=C(Nn1cnc2ccccc2c1=O)c1ccc(F)cc1Cl`, the max dye-equivalent concentration result is “inactive”. The entry for `Cn1nnc(NC(=O)CSc2ncn[nH]2)n1` is “inactive”; for `O=C(Nc1ccc(-c2nnc(-c3ccccc3)o2)cc1)C1CCCO1` (stereo not drawn) it is “inactive”.
